Experimental data taken from PubChem BioAssay AID624483 (NMMLSC, 2012).
Hit rate of the full screen: of about 360,000 compounds, about 11,000 (3.1%) were called active. About 2% were inconclusive and are not listed. No stated cut-off is given here; in the data, active means fluorescence intensity above about 16000; inconclusive means no clear call, values can overlap the other calls; inactive means below that. For the sample, actives were picked, then their nearest neighbours and some compounds at random.

Test: counter-screen for toxin protease inhibitors: compound fluorescence, primary screen, artefact control for toxin protease inhibitor project, biochemical, multiplex microsphere, HTS (AID 624483)
Conditions: compound autofluorescence counterscreen, microsphere flow cytometry; active compounds read high

| SMILES | fluorescence intensity |
| --- | --- |
| Cc1ccn(CC(=O)N2N=C(C(F)F)CC2(O)C(F)F)n1 (stereo not drawn) | 2400 (inactive) |
| Cc1ccc(NC(=S)N/N=C2/CCCc3c(C)cc(C)cc32)cc1 | 20600 (active) |
| O=C(NCc1ccco1)c1cccc(-c2ccc3nncn3c2)c1 | 3920 (inactive) |
| Cc1ccc(CCNC(=O)C2CCN(S(=O)(=O)N3CCCC3)CC2)cc1 | 9470 (inactive) |
| O=C(CCN1C(=O)[C@H]2CC=CC[C@H]2C1=O)NCc1nc(-c2ccccc2)no1 | 4420 (inactive) |
| CN(C(=O)COC(=O)CCCc1c[nH]c2ccccc12)c1c(N)n(Cc2ccccc2)c(=O)[nH]c1=O | 3770 (inactive) |
| CCCCOC(=O)c1ccc(N2C(=O)CC(N3CCN(C/C=C/c4ccccc4)CC3)C2=O)cc1 (stereo not drawn) | 22500 (active) |
| O=C1NC[C@H](Cc2ccc(O)cc2)N(C[C@H]2CCCN2C[C@H](Cc2ccccc2)N2C[C@H](Cc3ccccc3)N(CCc3ccccc3)C(=O)C2=O)C1=O | 5960 (inactive) |
| Cc1cc(=O)oc2c3c(cc(OCC(=O)NCC(O)c4ccccc4)c12)OC(C)(C)CC3 (stereo not drawn) | 5100 (inactive) |
| COCCNC(=O)CSc1nc2c(n1-c1ccccc1)CCCC2 | 3860 (inactive) |
| Cc1cc(Br)ccc1SCC(=O)OCC(=O)NCc1ccc2c(c1)OCO2 | 2190 (inactive) |
| CC(=O)N(C1=NCCCS1)c1ccccc1F | 24900 (active) |
| O=C(NCc1cccnc1)c1ccccc1NC(=O)c1c(F)cccc1F | 5910 (inactive) |
| CCOc1ccc2c(c1)cc(CN(C(=O)CC)C1CCCCC1)c1nnnn12 | 3990 (inactive) |
| Cc1cccc(N=C2NC(=O)CS2)c1C | 7480 (inactive) |
| OC(c1ccc(Cl)cc1)C(CN1CCOCC1)c1ccccc1 (stereo not drawn) | 3680 (inactive) |
| Cc1cccc(CCNS(=O)(=O)c2ccc(S(=O)(=O)NC3CCCC3)cc2)c1 | 23700 (active) |
| CC(=O)OC[C@@H]1CN(Cc2ccccc2)C[C@H](n2cnc3c(NCc4ccco4)ncnc32)O1 | 3590 (inactive) |
| O=C(Nc1nc(-c2ccc3c(c2)OCO3)cs1)c1ccncc1 | 23200 (active) |
| Cc1cc(C)cc(OCC(=O)Nc2cc(NC(=O)COc3cc(C)cc(C)c3)cc(C(=O)O)c2)c1 | 3790 (inactive) |
| C=C(C)C1CC=C(C)/C(=N\NC(=O)CNc2ccccc2OC)C1 (stereo not drawn) | 2580 (inactive) |
| O=C(NCCCN1CCCCC1)c1ccc2c(c1)NC(=O)C(N1CCOCC1)S2 (stereo not drawn) | 20400 (active) |
| Fc1cccc(Cc2c(-c3cccc(Cl)c3)nc3ccc(Br)cn23)c1 | 19700 (active) |
| CC(=O)Nc1cccc(-c2cc(NC=O)c3ncc(-c4ccc(F)c(Cl)c4)n3c2)c1 | 4090 (inactive) |
| Nc1nc2cc(Cl)ccc2n1N | 6290 (inactive) |

| SMILES | fluorescence intensity |
| --- | --- |
| CCN(CC)C(=O)CSc1nnc(-c2ccc(S(=O)(=O)NCc3ccccc3Cl)cc2)o1 | 16600 (active) |
| CCOC(=O)CN(C(=O)CN1CCOCC1)c1ccc(Br)cc1 | 16500 (active) |
| O=C(NCCN1CCOCC1)c1ccccc1N1C(=O)[C@@H]2Cc3c([nH]c4ccccc34)C(c3cccc(Cl)c3)N2C1=O (stereo partly drawn) | 5120 (inactive) |
| Cc1cc(Cl)ccc1NNC(=O)c1snnc1C | 3890 (inactive) |
| CCOc1nc(-c2ccc(OC)cc2)ccc1-c1noc(-c2cc(OC)c(OC)c(OC)c2)n1 | 20200 (active) |
| C/C(=N\NS(=O)(=O)c1ccccc1)c1c(O)cc(C)oc1=O | 5910 (inactive) |
| O=C1C2(c3ccccc3)CN(CCCO)CC1(c1ccccc1)CN(CCCO)C2 | 10600 (inactive) |
| O=C(c1ccco1)N1CCN(C(=S)Nc2cc(F)cc(F)c2)CC1 | 5420 (inactive) |
| CCn1c(SCC(=O)c2ccc(Cl)s2)nnc1-c1cccs1 | 3490 (inactive) |
| CCc1nnc(NS(=O)(=O)c2ccc(NC(=S)NC(=O)c3cccs3)cc2)s1 | 3630 (inactive) |
| Cc1noc(C)c1C(=O)OCC(=O)/C=C1\N(C)c2ccccc2C1(C)C | 23200 (active) |
| O=C(O)c1ccccc1-c1cccc2nncn12 | 3820 (inactive) |
| COC(=O)c1nc(NC(=O)c2ccccc2)n[nH]1 | 19900 (active) |
| CC(C)(C)NC(=O)NC(=O)COC(=O)Cc1c(F)cccc1Cl | 4470 (inactive) |
| O=C(NCCCN1CCOCC1)C1CCCN(S(=O)(=O)N2CCCCC2)C1 (stereo not drawn) | 5550 (inactive) |
| Cc1ccc(-c2nn(-c3ccccc3)cc2C(=O)NCCCN2CCCC2=O)cc1 | 4630 (inactive) |
| Cc1c(C(=O)Nc2ccccn2)oc2ccc(Br)cc12 | 5620 (inactive) |
| CC(C)CCNC(=O)C(C)N(C(=O)Cn1nnc(-c2ccc(F)cc2)n1)C1CCCC1 (stereo not drawn) | 23500 (active) |
| Cc1cccc(N2CCN(c3ccc(C(N)=O)cc3[N+](=O)[O-])CC2)c1C | 4080 (inactive) |
| Cc1ccc(NCc2n[nH]c(=S)n2-c2ccccc2)cc1Cl | 4580 (inactive) |
| Cc1ccc(NC(=O)C2(N3CCC3=O)CCCCC2)cc1 | 2510 (inactive) |
| O=C(NCc1ccco1)C1CCCN(S(=O)(=O)c2ccccc2)C1 (stereo not drawn) | 21200 (active) |
| COc1ccccc1C1C(C(N)=O)=C(C)Nc2nc(CCCO)nn21 (stereo not drawn) | 3450 (inactive) |
| COc1ccc(-c2ccc(Nc3ccc(S(=O)(=O)N4CCCC4)cc3)nn2)cc1OC | 22500 (active) |
| CCOc1cc(-c2cc(-c3ccc(OC)cc3)nc(N)c2C#N)ccc1O | 24300 (active) |

| SMILES | fluorescence intensity |
| --- | --- |
| CCc1nc2ccc(C(=O)N3CCC(O)(Cc4ccccc4)CC3)cn2c1N(C)C(=O)Cc1ccccc1 | 3520 (inactive) |
| O=C(NCc1ccccc1)C1c2ccccc2OCC(=O)N1CCCN1CCOCC1 (stereo not drawn) | 4950 (inactive) |
| COC(=O)C1[C@H]2SC(C)(C)C(C(=O)OC)N2C(=O)N1Cc1nc2ccccc2s1 (stereo partly drawn) | 3920 (inactive) |
| CCOC(=O)[C@]12CCC=C1N(Cc1ccco1)C(=O)[C@H](CC(=O)NCc1cccc(C(F)(F)F)c1)C2 | 4290 (inactive) |
| Cc1ccc(CNC(=O)Nc2nnc([C@H]3C[C@H](O)[C@@H](CO)O3)s2)cc1 | 2810 (inactive) |
| COc1ccccc1NC(=O)CSc1nc2sc3c(c2c(=O)n1-c1ccccc1)CCN(C)C3 | 7290 (inactive) |
| CCn1c(O)c2ccc(C(=O)N=NC(=O)c3cccnc3)cc2c1O | 22400 (active) |
| Cc1[nH]c(C)c(S(=O)(=O)N2CCN(c3cccc(C(F)(F)F)c3)CC2)c1C(=O)N1CCCCC1 | 5140 (inactive) |
| O=C(CCn1c(=S)[nH]c2ccccc2c1=O)NCCCN1CCCC1=O | 22700 (active) |
| N#C/C(=C\c1ccc(N2CCOCC2)o1)C(=O)N1CCOCC1 | 3190 (inactive) |
| COc1ccc(-c2cc(NC=O)c3ncc(-c4cc(OC)c(OC)c(OC)c4)n3c2)c(OC)c1 | 3920 (inactive) |
| O=C1Nc2c(Br)cc(Br)cc2C1(O)N1CCOCC1 (stereo not drawn) | 4310 (inactive) |
| COc1ccc(C)cc1NC(=O)NCc1ccccn1 | 2130 (inactive) |
| CCOc1ccc(-c2nnn(CC(=O)N3CCN(c4ccc(OC)cc4)CC3)n2)cc1OCC | 4250 (inactive) |
| CCN1CCN(CCCCOc2ccccc2F)CC1 | 9580 (inactive) |
| COC(=O)[C@H](CC(C)C)NC(=O)N1CCCCC1C (stereo partly drawn) | 6670 (inactive) |
| O=c1oc2ccccc2c(=O)c2ccccc12 | 3730 (inactive) |
| CCN(c1ccccc1)S(=O)(=O)c1cc(C(=O)NCc2ccccn2)ccc1C | 6330 (inactive) |
| CCOC(=O)C1CCN(S(=O)(=O)c2cc(F)ccc2OC)CC1 | 4720 (inactive) |
| COc1ccc(Cl)cc1-c1cc(C(=O)Nc2cc(OC)c(OC)c(OC)c2)[nH]n1 | 3880 (inactive) |
| CCOCCC(=O)Nc1ccc2c(c1)c(=O)n(C)n2-c1ccc2ccccc2c1 | 4100 (inactive) |
| CC(C)CCNC(=O)CN(C(=O)Cn1nnc(-c2ccc(F)cc2)n1)C1CCCC1 | 7590 (inactive) |
| CC(C)C[C@H]1CNC(=S)N1C[C@H]1CCCN1C[C@H](Cc1ccc(O)cc1)N1C[C@H](Cc2ccc(O)cc2)N(CC2CCCCC2)C1=S | 6520 (inactive) |
| O=C(Oc1ccc(-c2nc(-c3ccccn3)no2)cc1)c1ccccc1 | 3190 (inactive) |
| C=CCN1C(=O)C2(C(C(=O)OCC)=C(N)Oc3c2c(=O)oc2ccccc32)c2ccccc21 (stereo not drawn) | 4120 (inactive) |

| SMILES | fluorescence intensity |
| --- | --- |
| O=S(=O)(NC1CC2CCC1C2)c1ccc(Cl)cc1 (stereo not drawn) | 3140 (inactive) |
| CN(C1CCS(=O)(=O)C1)S(=O)(=O)c1ccc2ccccc2c1 (stereo not drawn) | 5860 (inactive) |
| CC(=O)Nc1cc(-c2ccccc2F)cn2c(-c3cccc(C(F)(F)F)c3)cnc12 | 3600 (inactive) |
| Cc1cc(=O)oc2cc(OC(C)C(=O)Nc3ccc(N4CCOCC4)cc3)ccc12 (stereo not drawn) | 22000 (active) |
| COc1ccc(-c2cc(=O)oc3cc(OC(C)C(=O)NCC4CCC(C(=O)O)CC4)ccc23)cc1 (stereo not drawn) | 6030 (inactive) |
| CN1OC[C@@H]2CN(S(=O)(=O)c3cccc4ccccc34)[C@H](c3ccc(N4CCCCC4)cc3)C[C@@H]21 | 25600 (active) |
| Cc1cc(C)cc(OCC(=O)Nc2ccc(S(=O)(=O)Nc3ccccn3)cc2)c1 | 2260 (inactive) |
| CCC(C)(C)c1ccc(Oc2ccc(NC(=O)COC(=O)C3=COCCO3)cc2)cc1 | 21300 (active) |
| Cc1ccc(NC(=O)C2CCN(S(=O)(=O)c3ccc4c(c3)NC(=O)CO4)CC2)cc1C | 6240 (inactive) |
| CCC(C)N(C)C1CCN(C(=S)Nc2ccc(OC)cc2)CC1 (stereo not drawn) | 4340 (inactive) |
| C=C(C)C(=O)O[C@H]1C/C(C)=C\C(=O)/C=C(\C)[C@H](O)[C@@H]2OC(=O)C(=C)[C@@H]21 | 2760 (inactive) |
| N#Cc1c(/N=C/N2CCCC2)oc(-c2ccccc2)c1-c1ccccc1 | 3080 (inactive) |
| CC(C)(C)NS(=O)(=O)c1ccc(NC(=O)NC2CCCCC2)cc1 | 17000 (active) |
| O=C(NC(c1ccc(-c2ccccc2)cc1)c1cnccn1)C1CCN(CCOc2ccc(Cl)cc2Cl)CC1 (stereo not drawn) | 4380 (inactive) |
| CS(=O)(=O)N(CC(=O)N1CCOCC1)c1cccc(Cl)c1Cl | 4130 (inactive) |
| CN(Cc1nc2ccccc2c(=O)[nH]1)Cc1cc(=O)oc2ccc3ccccc3c12 | 10600 (inactive) |
| CC(C)Cn1cc(-c2cncc3nccn23)cn1 | 4100 (inactive) |
| CCOC(=O)C1=C(COC(=O)[C@H](C)NS(=O)(=O)c2ccccc2F)NC(=O)NC1C (stereo partly drawn) | 3650 (inactive) |
| CCOC(=O)NNc1cc(C(F)(F)F)ccn1 | 3590 (inactive) |
| CCc1nc2ccc(C(=O)N(C)CCN(C)C)cn2c1N(CC)CCOC | 3650 (inactive) |
| COc1ccc(COC[C@H](CC(C)C)N2CCN(C(=O)c3cccc(C(F)(F)F)c3)CCC2=O)cc1 | 4210 (inactive) |
| COC(=O)c1ccc(Oc2nc(NC(C)C)nc(SC)n2)cc1 | 2470 (inactive) |
| Cn1c(=O)c2c(nc(NCCNC(=O)c3ccco3)n2Cc2ccccc2F)n(C)c1=O | 5330 (inactive) |
